# Bioassay records from PubChem BioAssay.
# The list is not random: actives were taken first. Their share in the collection is about 7.6%.
# Cy5 interf NS3h = counter-screen for HCV NS3 helicase inhibitors: fluorescence interference; Cy5-dT15 DNA with NS3h; actives lie on both sides; signal over control mean, under 1 quenches; fluorescence interference ratio at 100 µM; hit rate 6% among 16,000;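 active = compound fluorescence over control fluorescence at most 0.8, a quencher, or at least a set upper limit, an enhancer; inactive = ratio between 0.8 and the set upper limit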
# HCV NS3h FP = hepatitis C NS3 helicase inhibition, primary screen; NS3h Cy5-dT15 DNA binding, fluorescence polarization; inhibition, % at 100 µM; hit rate 1.6% among 16,000;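 active = inhibition above the average over every tested compound plus 3 SD, cut at about 40% in these data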
# Numbers stand for hits; – = inactive.
SMILES,Cy5 interf NS3h,HCV NS3h FP
O=c1cc(-c2ccccc2)nc2cc(-c3cccc(Cl)c3)[nH]n12,1.2,–
COc1cccc(CN2CCN(S(C)(=O)=O)CC2)c1,0.77,–
N#C/C(=C\c1ccc(-c2ccccc2Cl)o1)C(=O)Nc1cccc2ncccc12,–,–
CCOc1cc2oc(=O)cc(-c3ccccc3)c2cc1CC,–,–
CN(C)c1ccc(NC(=O)c2ccccc2Cl)cc1,–,–
O=C(/C=C/c1ccco1)Nc1cc(Cl)ccc1C(=O)O,–,63
COc1cccc(N2C(=O)C(=O)C(=C(O)c3ccccc3)C2c2ccccc2Cl)c1 (stereo not drawn),0.726,–
CCOc1ccc(NC(=O)/C(=C/c2ccccc2)c2ccccc2)cc1,0.672,–
CC1=C(C(=O)OCc2ccc(C)cc2)C(c2cccc(O)c2)NC(=O)N1 (stereo not drawn),–,–
CCN(CC)CCNc1ccc(Nc2ccnc3cc4ccccc4cc23)cc1,0.576,–
O=C(NCCOc1ccc(F)cc1)c1ccccc1-c1ccccc1,0.69,–
Cc1ccc(C(=O)N/C(=C\c2cccc([N+](=O)[O-])c2)C(=O)Nc2ccc(C)cc2C)cc1,1.29,–
Cc1cc(C)cc(CSCC(=O)O)c1,–,–
COc1ccc(NC(=O)CSc2ccncc2)c([N+](=O)[O-])c1,0.64,–
CCOC(=O)C1=C(C)N=c2s/c(=C\c3ccc([N+](=O)[O-])o3)c(=O)n2C1c1ccccc1Cl (stereo not drawn),0.71,–
CC(C(=O)O)N1C(=O)/C(=C/c2cccnc2)SC1=S (stereo not drawn),–,–
CCOC(=O)c1sc(NC(=O)c2ccc(Cl)cc2Cl)nc1C,0.64,–
CC1CCCC(C)N1C(=O)c1nn2c(c1Cl)NC(c1cccs1)CC2C(F)(F)F (stereo not drawn),–,–
COC(=O)c1ccc(-c2ccc(/C=C3/SC(=S)N(c4ccccc4)C3=O)o2)cc1,–,–
Cc1ccc(/C=C2\SC(=S)N(c3ccc(C)c(C)c3)C2=O)o1,–,–
O=C(c1ccccc1Br)N1N=C(c2ccccc2)CC1(O)C(F)(F)F (stereo not drawn),0.79,–
COc1cc([N+](=O)[O-])ccc1-c1ccc(/C=C2\C(=O)NC(=S)N(c3ccc(Cl)cc3)C2=O)o1,–,–
CCCc1cc(=O)oc2cc(OCc3c(F)cccc3Cl)ccc12,–,–
O=C(Nc1cc(C(F)(F)F)ccc1Cl)C(c1ccccc1)c1ccccc1,0.77,–
Cc1ccc2c(c1)N(C(=O)C(C)N1C(=O)c3ccccc3C1=O)C(C)(C)c1ssc(=S)c1-2 (stereo not drawn),–,–
SMILES,Cy5 interf NS3h,HCV NS3h FP
O=C1NC(=O)C(=Cc2ccccc2OCc2ccccc2F)C(=O)N1,–,–
COc1ccc(CC(=O)NCC2CCCO2)cc1OC (stereo not drawn),–,–
CC(C)CN1C(=O)c2ccc(C(=O)Nc3c[nH]c(=O)[nH]c3=O)cc2C1=O,0.66,–
Oc1ccc(/C=N\N2CCN(Cc3ccc(Cl)cc3)CC2)cc1O,–,–
Cc1onc(-c2c(Cl)cccc2Cl)c1C(=O)Nc1ccc(N(C)C)cc1,–,–
CCOCP(=O)(COCC)COCC,–,–
CS(=O)(=O)c1ccc2nc(NC(=O)c3ccc(Cl)c(Cl)c3)sc2c1,0.71,–
COc1ccc(N(CC(=O)Nc2ccccc2Br)S(=O)(=O)c2ccccc2)cc1,–,–
CCOC(=O)Cn1nc(C(F)(F)F)c(Cl)c1C,–,–
Cc1sc(NC(=O)c2ccc(F)cc2)c(C(=O)O)c1C,0.7,–
Cc1cc(C)n2nc(-c3cccc(F)c3)cc2n1,–,–
Cc1ccc(NC(=O)c2ccc(-c3cccc(Cl)c3)o2)c([N+](=O)[O-])c1,–,–
CC(=O)Nc1cccc(/C(C)=N\N=C2/NC(=O)C(CC(=O)Nc3ccc(C(=O)O)cc3)S2)c1 (stereo not drawn),–,–
CCOC(=O)c1ccccc1NC(=O)CN(c1ccc(OC)cc1)S(=O)(=O)c1ccccc1,–,–
O=C(Cc1cccc2c(S(=O)O)cccc12)NC(c1ccccc1)c1ccccc1,–,–
COc1ccc(CNC(=O)C(=O)NCc2ccccc2)cc1,0.732,–
O=[N+]([O-])c1ccc(-c2nnc(-c3ccccc3)c(-c3ccccc3)n2)cc1,–,–
CSc1ccc(S(=O)(=O)N(CC(=O)Nc2ccc(C)cc2)c2ccc(C)cc2)cc1,0.675,–
CC(=O)Nc1ccc(NC(=O)c2ccc(C)cc2)cc1,–,–
CCOC(=O)c1ccc(NC(=O)c2ccc(OCC(C)C)cc2)cc1,–,–
COc1cc(NC(=O)c2ccc([N+](=O)[O-])cc2)ccc1NC(=O)c1ccco1,–,–
COc1ccc(C(=O)Nc2ccc(C(N)=O)cc2)cc1[N+](=O)[O-],0.78,–
COc1cc(/C=C2\SC(=S)NC2=O)ccc1Oc1ccc([N+](=O)[O-])cn1,–,–
O=S(=O)(Oc1cccc2ccccc12)c1cc(Cl)ccc1Cl,–,–
COc1ccc(N2C(=O)NC(=O)/C(=C\c3cc(Cl)c(OC)c(Cl)c3)C2=O)cc1,–,–
SMILES,Cy5 interf NS3h,HCV NS3h FP
O=C(c1cccc(C#Cc2ccccc2)c1)N1CCN(C(c2ccccc2)c2ccccc2)CC1,–,–
Cc1ccc2nc(Nc3nc(C)cc(-c4ccccc4)n3)nc(C)c2c1,–,–
CCn1c2ccccc2c2cc(NC(=O)C/C(C)=N\NC(=O)OCc3ccc(OC)cc3)ccc21,–,–
CCOc1ccc(N(CC(=O)OC)S(=O)(=O)c2ccc(Cl)cc2)cc1,–,–
C=CCN1C(=O)/C(=C\c2ccc(OCCOc3cccc(OC)c3)cc2)SC1=S,–,–
Cc1ccc(C(=O)N/C(=C\c2ccccc2F)c2nc(=S)[nH][nH]2)cc1,–,–
CC1CCCN(C(=O)c2ccccc2)C1 (stereo not drawn),0.789,–
O=C(Nc1ccc(Br)cc1)c1nn2c(c1Cl)NC(c1ccccc1)CC2C(F)(F)F (stereo not drawn),–,–
CC(=O)ON=C1c2cc(S(=O)(=O)N(C)C)ccc2-c2ccc(S(=O)(=O)N(C)C)cc21,0.61,–
CCOc1ccc(N(CC(=O)Nc2ccc(OC)c(OC)c2)S(=O)(=O)c2ccc(SC)cc2)cc1,–,–
Cc1cc(=O)n2c([nH]c3ccccc32)c1C(=O)O,0.786,–
CCOC(=O)C(C(=O)OCC)=C(N)C(F)(F)F,–,–
COc1ccc(C2CC(c3ccc(C)cc3)=NN2C(C)=O)cc1OC (stereo not drawn),–,–
COc1ccc(C(=O)Nc2ccc(C)c(Cl)c2)cc1OC,0.73,–
COc1cc(/C=N\Nc2ccnc3cc(Cl)ccc23)ccc1O,0.34,–
CN(C)/C=C1\N=C(c2ccc(F)cc2)OC1=O,–,–
COC(=O)C1=C(C)NC2=C(C(=O)c3ccccc32)C1c1ccc(F)cc1 (stereo not drawn),–,–
CCCS(=O)(=O)c1c(S(=O)(=O)CCC)c2c(N)cccn2c1C(=O)c1ccc(OC)cc1,0.661,–
CCOC(=O)Nc1ccc(Br)cc1C(c1ccccc1)N(CC(=O)OC)C(=O)OCC (stereo not drawn),–,–
Cc1csc(NC(=O)c2c(O)c3ccccc3[nH]c2=O)n1,1.2,–
COc1ccc(C2CC(C(F)(F)F)n3nc(C(=O)NCc4cccs4)cc3N2)cc1OC (stereo not drawn),–,–
CCOC(=O)c1ccccc1NC(=O)CN(c1ccc(OCC)cc1)S(=O)(=O)c1ccc(SC)cc1,–,–
O=C(Nc1ccc(-c2nc3ccccc3c(=O)o2)cc1)c1ccccc1F,–,–
